From PubChem
Sampled rows, rich in hits. Any-hit rate of the full collection: about 6.9%.
HP1b chromo inh – inhibitors of HP1-beta chromodomain binding to methylated histone tails | 390,000 tested, 0.56% active | AID 540317 | Potency, µM (top dose mostly 114 µM), for the others: at the top dose activity change, negative = inhibition, hits mostly inhibitors | AlphaScreen HP1-beta / biotin-H3K9me3 peptide binding | P83916; note: nearly all actives have a fitted effect of over 70% in size
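AlphaScreen: HP1-beta (50 nM) preformed 30 min with biotin-H3(1-18)K9me3 peptide (50 nM) in PBS pH 7.4, 0.01% Tween-20. Compound added for 30 min at RT, then streptavidin donor/nickel chelate acceptor beads (10 ug/mL) for 30 min.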
L3MBTL1 inh – inhibitors of human L3MBTL1 | Potency, µM (top dose mostly 57.1 µM), for the others: top-dose activity, negative = inhibition, usual class: inhibitors | AID 485360 | 230,000 tested, 0.66% active | Q9Y468 | AlphaScreen L3MBTL1–H3K9me1 peptide binding; note: % is set by controls: 0 for no effect and ±100 for the full control effect; nearly all actives have a fitted effect of over 60% in size
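L3MBTL1 50 nM + b-AHA-H3(1-15)K9me1 75 nM, 30 min RT; compound added, 30 min RT; streptavidin donor/Ni-chelate acceptor beads 10 ug/mL each final, 30 min RT dark; AlphaScreen read.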
PLK1 PBD block – inhibitors of human PLK1 polo-box domain binding. P53350. 360,000 tested, 2.8% active. Plk1 PBD binding of FITC phosphopeptide, fluorescence polarization. Potency, µM, without a hit: max response, negative = inhibition, usual class: inhibitors; note: series mostly up to about 57 µM; % is set by controls: 0 for no effect and ±100 for the full control effect; nearly all actives have a fitted effect of over 65% in size
Target sequence (P53350 whole entry, looked up, the tested form may be a part): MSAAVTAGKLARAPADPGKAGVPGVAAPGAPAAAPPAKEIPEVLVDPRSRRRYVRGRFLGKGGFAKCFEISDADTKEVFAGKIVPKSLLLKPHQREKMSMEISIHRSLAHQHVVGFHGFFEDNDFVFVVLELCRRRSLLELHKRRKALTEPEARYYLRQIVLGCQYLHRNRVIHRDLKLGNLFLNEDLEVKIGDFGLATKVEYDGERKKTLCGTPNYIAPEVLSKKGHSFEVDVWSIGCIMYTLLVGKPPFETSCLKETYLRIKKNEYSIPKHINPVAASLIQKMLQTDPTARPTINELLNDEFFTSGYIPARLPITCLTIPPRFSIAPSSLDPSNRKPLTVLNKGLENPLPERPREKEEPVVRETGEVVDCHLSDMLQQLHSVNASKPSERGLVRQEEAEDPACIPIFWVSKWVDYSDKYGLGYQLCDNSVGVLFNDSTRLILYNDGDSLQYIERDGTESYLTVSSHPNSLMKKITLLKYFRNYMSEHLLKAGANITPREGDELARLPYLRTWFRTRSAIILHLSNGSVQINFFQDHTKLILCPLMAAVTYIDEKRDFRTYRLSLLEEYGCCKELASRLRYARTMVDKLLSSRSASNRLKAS
JMJD2A Tudor – JMJD2A Tudor domain (human) inhibition; O75164; AlphaScreen JMJD2A-Tudor / H3K4me3 peptide binding; Potency, µM (titrated, usually from 114 µM), for inactives: at the highest dose activity change, negative = inhibition, actives largely listed as inhibitors; 390,000 tested, 4.4% active; note: % is set by controls: 0 for no effect and ±100 for the full control effect; nearly all actives have a fitted effect of over 50% in size
BAZ2B block – inhibitors of human BAZ2B bromodomain; AlphaScreen BAZ2B-H3K14Ac peptide displacement; Potency, µM (series often up to 114 µM), without a hit: at the highest dose activity change, negative = inhibition, actives largely listed as inhibitors; 360,000 tested, 4.4% active; note: % is set by controls: 0 for no effect and ±100 for the full control effect; nearly all actives have a fitted effect of over 60% in size
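Multi-concentration screen (max 110 uM) measuring displacement of acetylated histone H3 peptide from BAZ2B by AlphaScreen, using 50 nM protein, 50 nM peptide and 10 ug/mL streptavidin donor plus Ni-chelate acceptor beads.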
VDR inh – blocks the human vitamin D receptor. Potency, µM, inactives show max response, negative = inhibition, usual class: inhibitors. VDR-SRC2-3 peptide fluorescence polarization, 2 h. 400,000 tested, 0.93% active. P11473. AID 504847; note: % is set by controls: 0 for no effect and ±100 for the full control effect
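Fluorescence polarization assay of small-molecule disruption of VDR binding to coregulator peptide SRC2-3. Compounds and controls pin-transferred, then read after 2 h incubation at ambient room temperature.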
TbPYK inh – Trypanosoma brucei pyruvate kinase inhibition, cherry-pick confirmation. Potency, µM (highest dose often 76.9 µM), for inactives: at the highest dose activity change, negative = inhibition, usual class: inhibitors. AID 720569. 890 tested, 67% active. shares compounds with PLK1 PBD block. recombinant TbPYK, Kinase-Glo ATP luminescence; note: % is set by controls: 0 for no effect and ±100 for the full control effect; nearly all actives have a fitted effect of over 70% in size
TbPYK orthogonal – orthogonal confirmation of Trypanosoma brucei pyruvate kinase inhibitors; shares compounds with PLK1 PBD block; recombinant TbPYK, ADP-Glo luminescence, 60 min; Potency, µM (titrated, usually from 76.9 µM), for the others: at the highest dose activity change, negative = inhibition, usual class: inhibitors; 890 tested, 62% active; AID 720584; note: % is set by controls: 0 for no effect and ±100 for the full control effect; nearly all actives have a fitted effect of over 75% in size
Active calls of the source: *; ? = inconclusive; / = no result shown; [ ] = another dose, or the depositor's remark. Calls come from the whole dose curve; as a rule, active = well fitted curve in the direction sought with a large enough effect; inconclusive = small, poorly fitted or top-dose-only effect, or another doubt; inactive = no such curve, though single readings can be large; an effect the other way counts as inactive or inconclusive. Potency is the fitted concentration of half-maximal effect.

SMILES	HP1b chromo inh	L3MBTL1 inh	PLK1 PBD block	JMJD2A Tudor	BAZ2B block	VDR inh	TbPYK inh	TbPYK orthogonal
O=C1NC(c2cccs2)Nc2sc3c(c21)CCCC3 (stereo not drawn)	27%	-1%	?	-20%	1%	0%	-18%	-20%
Cc1nc2ccccc2n1CCc1nc2c3ccccc3nc(SCc3ccc(C#N)cc3)n2n1	38%	/	/	-7%	-2%	21%	/	/
Oc1cc(O)cc(/C=C/c2ccc(O)c(O)c2)c1	16µM*	?	-13%	45µM*	?	-13%	11µM*	?
C1=CC2c3ccccc3NC(c3ccncc3)C2C1 (stereo not drawn)	?	?	?	45µM*	?	?	18µM*	16µM*
N#Cc1cc(-c2ccccc2)nn1-c1ccccc1	25µM*	-16%	6µM*	8.9µM*	?	?	2.5µM*	3.2µM*
CCN(CC)CCCOC(=O)c1ccc(OC)cc1O	17%	-1%	-8%	-16%	-38%	-20%	/	/
O=C(COc1cccc(C(F)(F)F)c1)N1CCN(c2ccc(O)cc2)CC1	79µM*	-23%	-2%	56µM*	/	8%	8.9µM*	?
CCOC(=O)C(C)(C)N(Cc1ccccc1C)S(=O)(=O)c1ccc(Cl)c([N+](=O)[O-])c1	-9%	-1%	-10%	-23%	-38%	-15%	3%	2%
COc1ccc(N2CC(C(=O)OCC(=O)c3ccc(C)cc3)CC2=O)cc1 (stereo not drawn)	28%	3%	-11%	-4%	-11%	-4%	/	/
CCOC(=O)c1cnc2ccc(C(=O)OC)cc2c1Nc1ccc(C(=O)O)cc1	42%	4%	-17%	-22%	?	-1%	/	/
Cc1ccc(/C=N/NC(=O)c2cc(-c3ccncc3)nc3ccccc23)o1	27%	/	-12%	-34%	?	20%	/	/
Nc1nc2ccc([N+](=O)[O-])c(N)c2s1	-9%	-10%	11µM*	-30%	-35%	-14%	?	32µM*
COc1cc2c(=O)c(C(=O)c3ccc(C)c(C)c3)cn(Cc3ccc(F)cc3)c2cc1OC	24%	/	/	-15%	-23%	-10%	/	/
O=C(Nc1ccc(CN2CCOCC2)cc1)c1ccc(-c2cc(Cl)ccc2Cl)o1	11%	/	-5%	-11%	-36%	-1%	/	/
CC(=O)C1=C(C)NC(SCC(=O)c2ccccc2)=C(C#N)C1CC(C)C (stereo not drawn)	44%	/	-26%	56µM*	?	-15%	?	40µM*
C[C@@H]1O[C@@H](O[C@@H]2[C@@H](O)[C@H](OCCc3ccc(O)c(O)c3)O[C@H](CO)[C@H]2OC(=O)/C=C/c2ccc(O)c(O)c2)[C@H](O)[C@H](O)[C@H]1O	?	?	0%	18µM*	/	-14%	32µM*	?
COc1cccc(CNC(=O)CSc2cc(C)[nH]c(=O)n2)c1	9%	/	/	-12%	-4%	13%	/	/
CC1=NN(c2ccccc2)C(=O)C1C(=O)c1ccc(Cl)cc1 (stereo not drawn)	77%	0%	-7%	-12%	-28%	-2%	/	/
N#C/C(=C/c1ccc(N2CCOCC2)o1)c1ccc(Cl)cc1	-26%	-6%	6%	56µM*	45µM*	?	?	35µM*
Cc1ccc(C2=CSC3=NCCN23)c(C)c1	22%	0%	?	?	3%	-3%	13µM*	16µM*
CCn1c(C(=O)Nc2ccccc2C(=O)OC)cc2sc(Cl)cc21	119%	/	/	41%	8%	-3%	/	/
Cc1cccc(CN2C(=O)/C(=C\c3ccc(C(=O)NCCN4CCOCC4)cc3)Sc3ccccc32)c1	9%	/	-15%	?	?	-6%	/	/
COc1ccc(C(=O)Nc2ccc(S(=O)(=O)Nc3cnc4ccccc4n3)cc2)cc1	28%	-4%	-16%	-10%	1%	9%	/	/
O=C(c1ccc2ncsc2c1)N1CCN(c2ccc(O)cc2)CC1	-25%	-2%	-19%	-27%	-8%	4%	11µM*	?
c1cc2c(cc1CN1CCOCC1)OCO2	35%	/	-7%	-20%	4%	-12%	12%	-3%
SMILES	HP1b chromo inh	L3MBTL1 inh	PLK1 PBD block	JMJD2A Tudor	BAZ2B block	VDR inh	TbPYK inh	TbPYK orthogonal
COc1ccc(N2CSC3=C(C#N)C(c4cccc(OC)c4OC)CC(=O)N3C2)cc1 (stereo not drawn)	?	/	7.5µM*	20µM*	?	20µM*	1.6µM*	1.4µM*
Cc1c(C(=O)N(C)C)sc2c1c(=O)n(-c1ccc(Cl)c(Cl)c1)c(=O)n2Cc1ccc(F)cc1	32%	/	/	-12%	2%	7%	/	/
COc1ccc(C2=NN(C(C)=O)C(c3cn(-c4ccccc4)nc3-c3cccs3)C2)cc1 (stereo not drawn)	31%	/	/	-13%	-21%	5%	/	/
CCSc1nc2c([nH]1)c(=O)n(C)c(=S)n2C	?	/	3.4µM*	5µM*	/	22µM*	5µM*	10µM*
Fc1cccc(Cc2c(-c3ccco3)nc3ccc(Br)cn23)c1	/	/	24µM*	/	/	/	?	?
Oc1c(CN2CCOCC2)cc(CN2CCOCC2)c(O)c1CN1CCOCC1	8.9µM*	/	1.7µM*	7.9µM*	/	10µM*	1.4µM*	?
Cc1ccc2c(c1)N(C(=O)N1CCC(C(=O)NCc3cccs3)CC1)CC(C)O2 (stereo not drawn)	19%	/	/	-13%	-2%	3%	/	/
CC1(C)CC(=O)C(CSC(=O)c2ccccc2)C(=O)C1	/	/	9.5µM*	/	/	/	5.6µM*	14µM*
COc1cc(OC)c(NC(=O)N2CCc3cc(S(=O)(=O)N4CCC(C)CC4)ccc32)cc1Cl	5%	/	/	-17%	2%	-7%	/	/
CCCS(=O)(=O)N1CCN(C(=O)CCC2CCCC2)CC1	26%	-2%	-6%	-11%	-2%	-9%	/	/
Cc1cccn2c(=O)c(C(=O)NCc3cccc(F)c3)cnc12	33%	/	/	-3%	8%	-9%	/	/
Fc1cccc(Cc2c(-c3ccco3)nc3ccc(Cl)cn23)c1	/	/	24µM*	/	/	/	-28%	?
Cc1ccnc(SCC(=O)c2ccc([N+](=O)[O-])cc2)n1	10%	-1%	-18%	-29%	?	-29%	/	/
